± gives the standard deviation of the averaged measurements. The full ranking holds about 33,000 sequences; the median of “E-score (dimensionless, -0.5 to 0.5)” is about -0.046, and the highest 2% start at about 0.36. This is one part of a sample in which the highest values are shown more often than they occur.
What follows are sequences tested on T1, SpTbr T-box DNA-binding domain (GST fusion) (assay: PBM E-score of 8-mer (E-score (dimensionless, -0.5 to 0.5)); Tbr is Tbrain of the sea star Patiria miniata (Pm) or the sea urchin Strongylocentrotus purpuratus (Sp); higher = stronger binding preference). Details: the construct has about 5 more residues each side.
T1 sequence: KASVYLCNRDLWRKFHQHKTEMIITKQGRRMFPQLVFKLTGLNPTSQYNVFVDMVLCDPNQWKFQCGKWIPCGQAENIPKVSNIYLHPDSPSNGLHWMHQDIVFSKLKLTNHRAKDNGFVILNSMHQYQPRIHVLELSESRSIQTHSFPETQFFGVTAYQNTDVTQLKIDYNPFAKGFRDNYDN
Description: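 Universal protein-binding microarray (Agilent AMADID 016060, 60-bp probes with a 35-bp variable region) incubated with 200 nM GST-fused Strongylocentrotus purpuratus Tbr T-box DNA-binding domain (residues 362-554) in PBS pH 7.5. Scored for every ungapped 8-mer (given with its reverse complement) as E-score (range -0.5 to 0.5; >0.45 counts as bound) and Z-score of median probe intensity. Two replicate arrays (datasets 1 and 2).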
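Further: protein at 200 nM in PBS on universal double-stranded arrays.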

Sequence	PBM E-score of 8-mer
AGGATGAT	-0.095 ± 0.066
ACGTGTCT	0.204 ± 0.034
CTGTGTGC	0.000685 ± 0.012
CACCTCGA	0.44517 ± 8.5e-05
AAGGATTA	-0.152 ± 0.047
ACGTCACG	0.217 ± 0.057
GCTGACAA	0.227 ± 0.031
CAATACTG	-0.127 ± 0.0078
GGTACTCA	-0.0116 ± 0.057
ATTCGCTA	0.208 ± 0.024
GCCTCACA	0.292 ± 0.0099
AACCTATG	-0.15 ± 0.014
CCTATGCG	0.00647 ± 0.019
CCGAACGC	-0.0118 ± 0.08
AGTGTGTG	0.36 ± 0.023
ACTGACAC	0.349 ± 0.011
AGGTGACG	0.453 ± 0.0078
GATGACAC	0.402 ± 0.0092
GACACATC	0.363 ± 0.028
AACAACGT	0.00981 ± 0.00099
TAACACCA	0.43 ± 0.011
AATGTGTA	0.207 ± 0.05
CACCTGCC	0.3954 ± 0.00044
GACCTTTA	-0.242 ± 0.0044
GCGTGACC	0.369 ± 0.004
GGTGTGGA	0.456 ± 0.014

Sequence	PBM E-score of 8-mer
GAGGCTCA	-0.129 ± 0.025
ATGACAAA	-0.0554 ± 0.028
GGACACCA	0.183 ± 0.045
GACTTATA	0.0117 ± 0.031
GGTTGCGA	0.266 ± 0.015
GATCGAGA	0.00394 ± 0.097
CGAACGAG	0.0552 ± 0.067
CGTGACGC	0.192 ± 0.033
CTGACATC	-0.107 ± 0.031
TCGCGCGA	0.379 ± 0.0069
GCCGACCC	-0.201 ± 0.12
CAGATCAG	-0.0587 ± 0.00064
CTCGTCAA	0.201 ± 0.0083
CAACACGG	0.0142 ± 0.003
CTGCGATA	0.0968 ± 0.04
GCACCTAC	0.352 ± 0.025
CCTGACCC	-0.133 ± 0.084
GCTTCGCA	0.358 ± 0.017
ATGTAGGG	-0.355 ± 0.013
GTTTCGCA	0.36 ± 0.02
AGCGTCCC	-0.148 ± 0.0096
ACGACACT	0.257 ± 0.0054
CCTAACAG	0.0988 ± 0.11
AATGTGCG	0.3287 ± 0.0028
ACCGTTCA	0.027 ± 0.023
CACACAAG	0.179 ± 0.038

Sequence	PBM E-score of 8-mer
TCTGTGAA	0.329 ± 0.017
AAGTTTCT	0.0712 ± 0.037
AGATGACG	0.125 ± 0.029
GCTGTCAC	0.326 ± 0.025
AGGCGACC	0.012 ± 0.083
CATAAAGA	-0.0483 ± 0.0071
AGGCGGTG	-0.0537 ± 0.076
AGTGGCAG	0.171 ± 0.033
CGTCAACA	0.356 ± 0.0058
AGTTGTCC	-0.136 ± 0.07
GGTCTCAA	-0.0536 ± 0.098
TTGTCAAA	0.0897 ± 0.09
GTCGCGAC	0.362 ± 0.019
TTGTTAAA	0.184 ± 0.12
GACACTGA	0.093 ± 0.019
GACACCTC	0.479 ± 0.009
AGGGCGTG	0.281 ± 0.01
ACACGTGC	0.3851 ± 0.0015
CTCTGGGC	-0.112 ± 0.012
AAGGTGGT	0.247 ± 0.033
CCCACGCC	0.163 ± 0.014
AGTTCTGA	-0.131 ± 0.043
AAGGCGTG	0.392 ± 0.037
CCACTTCG	0.193 ± 0.017
GAATAGCA	0.189 ± 0.0036
CTTCACAC	0.4852 ± 0.00088

Sequence	PBM E-score of 8-mer
CGCGCCTC	0.365 ± 0.039
AGTCAAAA	-0.181 ± 0.0086
ATTCTACA	-0.0365 ± 0.019
AAGGAGAG	-0.168 ± 0.0067
GGTAGCTA	-0.314 ± 0.032
CCACATCC	-0.0299 ± 0.14
CCGTTAGG	0.0143 ± 0.029
ACGGACAT	-0.0905 ± 0.036
GGGGGTTA	-0.156 ± 0.038
GATGCGCA	0.014 ± 0.028
ATCGGCTG	0.0647 ± 0.039
AAAGCAAA	0.00628 ± 0.091
CACACGTA	0.356 ± 0.0042
CCAACACG	0.232 ± 0.013
CCGGCCAA	-0.208 ± 0.042
ATGTGTTG	0.381 ± 0.014
CGTGCCTA	-0.0792 ± 0.002
CCTGCTAA	0.269 ± 0.031
GCTGTGGA	0.151 ± 0.058
AGCCACAA	0.0237 ± 0.048
GTAGCTTA	-0.0295 ± 0.0053
CAAGAACG	-0.267 ± 0.011
TATGCGAA	0.131 ± 0.068
CCTAGCAC	0.257 ± 0.016
ACTCGCGA	0.3822 ± 0.0018
CGGTGTTA	0.3373 ± 0.0021

Sequence	PBM E-score of 8-mer
CGCGCTAA	0.338 ± 0.0063
CAACACTA	0.264 ± 0.025
ATGTGTCA	0.4671 ± 0.00078
CGCACCCA	0.372 ± 0.029
ATTGTCGA	0.0605 ± 0.042
CAGCTAGG	0.101 ± 0.087
CGGTAGCA	0.276 ± 0.031
AGTGCTAG	0.265 ± 0.049
CGATCACA	0.396 ± 0.0068
GCTTGTGA	0.202 ± 0.074
AAGTGTCC	0.2466 ± 0.0019
GGGCGTTA	0.2697 ± 0.0022
GGGTGCTA	0.397 ± 0.0085
AGGTGTAG	0.3922 ± 0.0034
AGGTGTGG	0.486 ± 0.0081
CTTCTAAC	0.16 ± 0.038
CCCGCGAA	0.371 ± 0.019
CACCTCTG	0.3929 ± 0.0014
ACCTTAGA	0.0853 ± 0.026
CGTTCGTA	-0.134 ± 0.018
AAGCCCGG	-0.24 ± 0.028
AAGTGTAG	0.144 ± 0.0052
GGTTAACA	0.287 ± 0.012
CAGTGCGC	0.00847 ± 0.051
AGCGTGTC	0.152 ± 0.072
GGAAGCAA	-0.216 ± 0.074

Sequence	PBM E-score of 8-mer
ACACCTAC	0.462 ± 0.0061
CGAGGTTA	0.0218 ± 0.011
CACAGGGG	0.0864 ± 0.031
CTTTCTAA	-0.187 ± 0.023
GAATTTCA	0.056 ± 0.018
GCGAGATA	0.105 ± 0.0039
CACAGGTC	0.198 ± 0.045
CGTCACAG	0.232 ± 0.0032
CTGTGGAA	0.061 ± 0.12
GAGCAGTA	-0.00784 ± 0.039
GTTGTCGA	0.271 ± 0.0066
TGCCCACA	0.0199 ± 0.1
ACCCTCGG	-0.124 ± 0.045
GAGTATGA	-0.047 ± 0.066
CTGCGAAG	0.2479 ± 0.0022
CGCGCGAA	0.408 ± 0.013
GCACCTGA	0.386 ± 0.0077
ACACCACC	0.365 ± 0.0069
GCGCACCA	0.00307 ± 0.052
GTGGTGCA	0.0312 ± 0.0088
ATGCGAAC	0.154 ± 0.017
CGTGTTAC	0.308 ± 0.0063
GACACGTC	0.333 ± 0.0087
CCCAGAGG	-0.127 ± 0.05
CTGTGACC	0.142 ± 0.026
CCCTTGCG	-0.0683 ± 0.034

Sequence	PBM E-score of 8-mer
AGTTGTCA	0.393 ± 0.016
CCTTCCGC	0.168 ± 0.062
AACGTGTA	0.135 ± 0.074
GGTGTAAA	0.436 ± 0.012
ATGTTAAC	0.182 ± 0.097
ATCTCCAC	0.0376 ± 0.0077
ACGGGCGG	-0.083 ± 0.0064
ACTTCAAT	-0.0527 ± 0.032
AATGACAC	0.3799 ± 0.0026
ACCAATGA	-0.0571 ± 0.11
AATCACAA	0.212 ± 0.018
CAGATTGA	-0.076 ± 0.021
AGTAGGTC	-0.0701 ± 0.038
AAGGTTTG	-0.161 ± 0.046
TATCTCAA	-0.0883 ± 0.013
GATGTGAC	0.273 ± 0.019
CTTGTCAC	0.39 ± 0.013
AAAGTAGA	-0.0436 ± 0.055
CCACGTGC	0.114 ± 0.074
GATAACGC	0.288 ± 0.011
GGTGTTGA	0.4631 ± 0.0038
AATCGCGT	0.194 ± 0.039
GGTTCGCA	0.378 ± 0.0054
ACTCACCA	-0.0326 ± 0.014
ATCGTCAC	0.381 ± 0.011
CCGTTAAC	0.228 ± 0.007

Sequence	PBM E-score of 8-mer
AGTGTCGG	0.36 ± 0.015
CCACCACA	0.131 ± 0.073
CGATCACG	0.221 ± 0.037
CAGGTGGC	0.323 ± 0.0069
CTGAGAAA	-0.0469 ± 0.13
ACACTTGC	0.4 ± 0.0054
TGACGTAA	-0.098 ± 0.019
TATGATAA	-0.00343 ± 0.017
ATCACTTC	0.226 ± 0.033
CGTGCAAA	0.146 ± 0.024
AGCAGGTG	0.377 ± 0.00094
ACGCAACA	0.121 ± 0.024
ATTTCGCA	0.335 ± 0.025
AAGGTGGC	0.372 ± 0.0085
CATATCGA	-0.154 ± 0.056
GTTGTTAA	0.339 ± 0.034
CCCGCTTC	0.139 ± 0.082
ATGAGAAC	-0.0381 ± 0.053
AACAAGGT	0.271 ± 0.009
CCATACCG	-0.115 ± 0.017
AGGGTGCG	0.402 ± 0.01
GTCTATAA	-0.0104 ± 0.0026
ACTCCGGA	-0.0213 ± 0.013
CGATCCGA	-0.0614 ± 0.036
GGAGAACC	0.0265 ± 0.00056
AAGTGAGG	0.2725 ± 0.0021

Sequence	PBM E-score of 8-mer
CCCTGTAA	0.137 ± 0.0029
GGGTGTAA	0.386 ± 0.0076
AGAGGGAA	-0.179 ± 0.028
GACGCGAA	0.138 ± 0.006
CTCACCGA	0.0544 ± 0.017
CGGTGGAA	-0.0405 ± 0.033
AACACCAG	0.317 ± 0.028
AACAATGC	-0.018 ± 0.0069
CCCGTTAC	-0.0493 ± 0.068
AATGGATC	-0.0632 ± 0.037
AGGGACGA	0.053 ± 0.072
CTAGATAA	-0.00975 ± 0.025
AAACCACT	-0.258 ± 0.016
CACCGCCG	0.151 ± 0.1
CACCTGCG	0.425 ± 0.0075
GGGTGTAC	-0.0335 ± 0.078
CATCGCAA	-0.03 ± 0.019
ACGTGTGC	0.253 ± 0.017
GATCGTGA	0.173 ± 0.054
GATCTCAC	0.371 ± 0.02
ACACCTGC	0.4527 ± 0.0032

From the supplement of paper PMC4166925
